Laboratory results from ChEMBL document CHEMBL3988442, “University of Dundee, Small-Polar-MMV Screening Library” (2021).
About 13,000 (27%) of roughly 48,000 compounds showed an effect of 50% or more. The list shows a part of the results.

These molecules were tested on Wolbachia pipientis (assay: Anti-Wolbachia Cell-Based Screen). Details: 5 µM.
Type: functional
Design: scale not given: in the data most compounds retested in dose-response had high values

SMILES	Percent Effect [%]
CCN1C[C@@H]2CN(S(=O)(=O)c3cccs3)C[C@@H]2C1=O	-17.06
Cc1cc(Br)oc1C(=O)N1CCC(N(C)C)CC1	-50.6
O=C(c1cnn(-c2ccccc2)c1)N1CCN(c2cnccn2)CC1	-7.881
Cc1n[nH]cc1CNC(=O)CCCc1cccs1	-6.834
CC(C)c1nccn1C(C)C(=O)N1CCN(c2ccccc2Cl)CC1 (centres undefined)	-35.17
CN1CCC(N(C)CCC(=O)N2CCC(CCc3ccccc3)CC2)C1 (centres undefined)	-7.751
Cc1nc2ccccc2nc1CN1CCn2nc(CCC(=O)O)cc2C1	11.39
CC(C(=O)N1CCOCC1)n1cncn1 (centres undefined)	74.2
COC[C@@]12CCC[C@@H]1CN(C(=O)Cc1ccccn1)C2.O=C(O)C(F)(F)F	87.04
CC(C)Cc1noc(CNc2cc3c(cc2Cl)OCCCO3)n1	11.73
Cc1nc(O)cc(C2CCN(Cc3cccc(F)c3F)C2)n1.O=C(O)CC(O)(CC(=O)O)C(=O)O (centres undefined)	-5.944
COCCN1CCN(C(=O)c2cc(C(C)C)on2)[C@H]2CS(=O)(=O)C[C@H]21	8.676
N#Cc1ccccc1CN1CCC2(CC1)CC(c1ccccc1)C(=O)N2 (centres undefined)	15.31
CN(CCNC(=O)N1CCCC1)C(=O)OC(C)(C)C	-14.2
O=C(NCC1CC1)c1cc(C2CC2)nc2onc(C3CCCNC3)c12 (centres undefined)	103.5
CN1CCN(C(=O)c2ccccc2)CC(Cc2cc(N(C)C)ncn2)C1 (centres undefined)	80.45
COc1ccc(CN(C)[C@@H]2CN(C(=O)c3cccn3C)C[C@H]2O)cc1	98.88
Cc1cc(F)ccc1S(=O)(=O)N(C)CC(N)=O	-0.8212
Cc1ccccc1OCC1CCCN(C(=O)Cc2c[nH]c(=O)[nH]c2=O)C1 (centres undefined)	-4.345
COc1cccc(C(CO)NC(=O)Cc2cccc(C)c2)c1 (centres undefined)	-8.321
CCSc1ncc(-c2cc(C3CC3)nc(N)c2C#N)cn1	99.54
COCCN1CCN(CCS(=O)(=O)c2cccc(OC)c2)CC1	2.005
CN(Cc1noc(C2CC2)n1)C1CCN(CCn2cc(C#N)cn2)C1 (centres undefined)	90.88
CCN1CCOC(CNCc2ccc(OC)c(F)c2)C1 (centres undefined)	-3.361
Cl.Cn1nc(C2CCCN(Cc3cccs3)C2)c2nccnc21 (centres undefined)	122.9
CC(NC(=O)NCc1ccccn1)c1ccc2c(c1)CCC(=O)N2 (centres undefined)	101

SMILES	Percent Effect [%]
Cn1ncc(N2CCOC(CCNC(=O)N3CCCCC3)C2)cc1=O (centres undefined)	104.2
Cc1nc(CN(C)C2CCN(CC3CCCC3)C2)no1 (centres undefined)	93.14
O=C(Nc1cnc(C2CC2)nc1)N1CCCC1	-9.25
Cc1nc(C)c(CC(=O)N2C[C@@H](C(=O)O)[C@H](c3ccncc3)C2)s1	-15.05
OC(CNC1CCSCC1)c1cccc(OCc2ccccc2)c1 (centres undefined)	91.01
CCC(CO)NC(=O)Cc1ccc(NC(=O)CC2=CCCCC2)cc1 (centres undefined)	-16.18
CCC(=O)NC(C)c1ccccc1C (centres undefined)	111
CC(C)CNC(=O)c1ccc2c(=O)n(-c3ccccc3)cnc2c1	11.47
CSCC(C)(O)CNc1ncccc1I (centres undefined)	15.53
O=C(O)C(F)(F)F.O=C([C@H]1CCCO1)N1CC[C@H](O)[C@@H]1Cc1ccncc1	-12.15
Cn1ccnc1CN1CCC2(CC1)CN(c1cncnc1)C(=O)CO2.O=C(O)C(F)(F)F	-21.12
COCCOCc1cccc(NC(=O)N2CCCC2c2ccncc2)c1 (centres undefined)	1.869
COc1cc(CNC(=O)Nc2nnc(C3CC3)s2)ccc1O	-2.048
Cn1cc(CN2CCCCC2c2ccc(-c3cccc(F)c3)nc2)cn1 (centres undefined)	28.65
Cn1ccnc(Nc2ccc3c(c2)CCN3C(=O)c2cccnc2)c1=O	-3.992
COCCNC(=O)c1ccc(NCc2c(C)noc2C)cc1Cl	99.6
CN(C)C(=O)N1Cc2nnn(CC3CC3)c2C(COCC2CC2)C1 (centres undefined)	117.2
Cc1nc(C)c(C(=O)N2CCCc3c(F)cccc32)o1	-18.15
COc1ccc(OCCN(C)C(=O)NC(C)c2nncn2C)cc1 (centres undefined)	5.358
Cc1nc(N)cc(C2CCN2CCC(N)=O)n1 (centres undefined)	67.17
Cc1nn(C)c2nc(N3CCCCC3c3nccs3)sc12 (centres undefined)	111.2
O=C(COCc1ccccc1)N1CCN(Cc2ccccc2F)C(=O)C1	-37.48
Cc1cnc2c(c1NCc1ccncc1)c(=O)n(C)c(=O)n2C	-24.16
CCNC(=O)C1CCCN(Cn2nc(C(C)(C)C)ccc2=O)C1 (centres undefined)	2.332
OCCN1CCC(c2csc(Nc3cnccn3)n2)CC1	83.21
O=C(NCCNc1ncccn1)c1ccc(-c2ccco2)[nH]c1=O	7.88

SMILES	Percent Effect [%]
CCc1nc(NC(=O)Cc2csc(-c3nnc[nH]3)n2)sc1C	3.287
Cc1nc(Cn2cncc(Br)c2=O)no1	4.078
Cc1cncc(C2CCCN(C(=O)c3cnco3)C2)n1 (centres undefined)	133.2
CC1CN(C(=O)NCc2ccn(C)c2)CCN1CC(F)(F)F (centres undefined)	-7.034
Cc1cc(C(=O)Cn2cnnc2[S+](C)[O-])cc(C)c1F (centres undefined)	2.039
CCN1C(=O)CC(c2cccnc2)C12CCN(c1ncc(F)cn1)CC2 (centres undefined)	-11.62
COc1ccc(Cl)cc1CS(=O)(=O)Cc1nc(C2CC2)no1	17.46
CC(C)N1CCC(c2nccnc2Nc2ncccn2)CC1	97.4
CCN1C(=O)CCCC12CCCN(C(=O)c1ccncc1F)C2.O=C(O)C(F)(F)F (centres undefined)	112.1
CCOc1ccccc1C(C(=O)O)N(C)Cc1nnc(C)o1 (centres undefined)	103.2
CNc1nccc(-c2cn(C)nc2C)n1	5.366
CCS(=O)(=O)N1C[C@H](c2nc(C)no2)C[C@H]2OCC[C@H]21	131.3
CCCS(=O)(=O)NCCn1ccc(-c2cccs2)n1	29.12
CCNC(=O)NC(=O)CNC(C)(CC)c1nc(C)cs1 (centres undefined)	6.164
Cc1cnn(CC2CCN(CC(O)c3ccccc3F)CC2)c1 (centres undefined)	-4.357
O=C(NC[C@H]1OC[C@@H](NC(=O)c2ccccc2)[C@@H]1O)c1ccncc1	-2.654
Cc1cccc(S(=O)(=O)N2C[C@@H]3OCCN(C(C)C)[C@@H]3C2)c1	-15.31
Cc1ccc(CC(=O)N2CC[C@@H]3NC(=O)CC[C@@H]32)cc1	-5.727
O=C(CN1CCC2(CCCN(CCO)C2=O)C1)NCCc1ccccc1 (centres undefined)	3.055
CS(=O)(=O)c1cccc(C(=O)NCC2(c3ccccc3)CC2)c1	-5.384
CC(C)c1nsc(N2CCn3c(nnc3-c3ccccc3)C2)n1	-7.754
Cc1ncsc1C(=O)NCCn1nc2ccccn2c1=O	-10.37
COc1cc(CN(C)C(=O)NCc2cccc3c2OCO3)ccc1SC	-31.12
COc1ccc(OCCCN(C)C(=O)C2CCCN2C(N)=O)cc1 (centres undefined)	-3.357
O=C(c1cccc(Cl)c1Cl)N1CCN(CC(O)Cn2cccn2)CC1 (centres undefined)	-7.394
CCc1ccc(-c2cn(CCSc3ncn[nH]3)nn2)nc1	2.471

SMILES	Percent Effect [%]
Cc1n[nH]c(C2CN(C(=O)c3ccon3)CCO2)n1 (centres undefined)	-8.521
O=C(c1ccncc1F)N1CCCC1c1nc(-c2ccccc2)n[nH]1 (centres undefined)	0.33
CCc1cnc(C)nc1NCCN1CCCCCC1	-2.933
Fc1ccc(CN2CCCC(c3nnc(-c4cnccn4)o3)C2)cc1F (centres undefined)	-0.1636
c1csc(CN2C[C@H]3CCC[C@@]3(COCC3CCOCC3)C2)n1	5.846
OCCOc1ccc(NCc2cccc3cn[nH]c23)cn1	11.64
Cc1cc(CN(C)C(=O)c2ccnc(N(C)C)c2)no1	-7.552
CCc1nnsc1C(=O)N1CCCN(Cc2ccc(C)cc2)CC1	9.546
O=C1CC(c2cccnc2)C2(CCN(C(=O)N3CCOCC3)CC2)N1 (centres undefined)	18.29
c1ccc(CNC[C@H]2Cn3ccnc3CO2)cc1	-10.94
COC(=O)c1cc(NCc2cscn2)ccc1C	4.935
Cc1ccccc1CNC(=O)N1CC[C@@H]2CN(C)S(=O)(=O)[C@@H]2CC1	-7.794
O=C(O)C(F)(F)F.O=C(O)C(F)(F)F.O=C(O)C(F)(F)F.c1ccc(Cn2cc3c(n2)C(CNCC2CCOCC2)OCC3)nc1 (centres undefined)	3.019
Cc1nc(N2CCN(C(=O)c3ccccc3)CC2)c2cnn(C)c2n1	113.9
COc1cccc(-c2noc(C3CCN(CC(N)=O)C3)n2)c1 (centres undefined)	113.2
O=C(O)C(F)(F)F.O=C1CC(c2ccncc2)C2(CCN(C(=O)NC3CC3)CC2)N1 (centres undefined)	-11.64
CCN1CCC2(CC1)C(=O)N(c1ccc(C)nc1)CCN2CC(C)C.O=C(O)C(F)(F)F	-13.38
Cc1nc(CN2CCOC(Cn3cncn3)C2)nc2ccccc12 (centres undefined)	-10.51
CC(C)c1nnc(NC(=O)N(C)Cc2ccncc2)s1	78.38
CSCC(C)(O)CNC(=O)Nc1cc(C)cc(C)c1 (centres undefined)	-12.06
C=C(C)COc1ccc(C(=O)NCCn2c(C)cc(C)nc2=O)cc1	3.763
CCc1noc(CNc2ccc(C(=O)N3CCCC3)cc2C)n1	101.8
CCC1CN(CC(=O)NCc2ccco2)CCO1 (centres undefined)	-17.78
CN(C)c1cc(C(=O)N2CCCC(n3cccn3)C2)ccn1 (centres undefined)	-2.177
CS(=O)(=O)c1ccc(-c2c[nH]c([C@@H]3COCCN3)n2)cc1	22.57
Cc1ocnc1C(=O)N1CCC2(CC1)c1nc[nH]c1CCN2CC(C)C	6.768
